# Assay results reported in PMC4336329 (PLoS ONE, 2015).
# Among all 310,000 compounds or so, about 14,000 (4.5%) showed an effect of 50% or more. The effect is printed as a negative number. The list comes from a sample in which strong results are over-represented; it also holds similar structures and randomly drawn compounds.
# Target: human ether-à-go-go-related gene (hERG) potassium channel (human, UniProt Q12809)
# Assay: primary screen, population patch clamp on CHO cells stably expressing hERG; higher = less effect of the substance
# 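Also: peak tail current of the secondary pulse compared with the same well before compound.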
# human ether-à-go-go-related gene (hERG) potassium channel, sequence (Q12809 whole entry, looked up): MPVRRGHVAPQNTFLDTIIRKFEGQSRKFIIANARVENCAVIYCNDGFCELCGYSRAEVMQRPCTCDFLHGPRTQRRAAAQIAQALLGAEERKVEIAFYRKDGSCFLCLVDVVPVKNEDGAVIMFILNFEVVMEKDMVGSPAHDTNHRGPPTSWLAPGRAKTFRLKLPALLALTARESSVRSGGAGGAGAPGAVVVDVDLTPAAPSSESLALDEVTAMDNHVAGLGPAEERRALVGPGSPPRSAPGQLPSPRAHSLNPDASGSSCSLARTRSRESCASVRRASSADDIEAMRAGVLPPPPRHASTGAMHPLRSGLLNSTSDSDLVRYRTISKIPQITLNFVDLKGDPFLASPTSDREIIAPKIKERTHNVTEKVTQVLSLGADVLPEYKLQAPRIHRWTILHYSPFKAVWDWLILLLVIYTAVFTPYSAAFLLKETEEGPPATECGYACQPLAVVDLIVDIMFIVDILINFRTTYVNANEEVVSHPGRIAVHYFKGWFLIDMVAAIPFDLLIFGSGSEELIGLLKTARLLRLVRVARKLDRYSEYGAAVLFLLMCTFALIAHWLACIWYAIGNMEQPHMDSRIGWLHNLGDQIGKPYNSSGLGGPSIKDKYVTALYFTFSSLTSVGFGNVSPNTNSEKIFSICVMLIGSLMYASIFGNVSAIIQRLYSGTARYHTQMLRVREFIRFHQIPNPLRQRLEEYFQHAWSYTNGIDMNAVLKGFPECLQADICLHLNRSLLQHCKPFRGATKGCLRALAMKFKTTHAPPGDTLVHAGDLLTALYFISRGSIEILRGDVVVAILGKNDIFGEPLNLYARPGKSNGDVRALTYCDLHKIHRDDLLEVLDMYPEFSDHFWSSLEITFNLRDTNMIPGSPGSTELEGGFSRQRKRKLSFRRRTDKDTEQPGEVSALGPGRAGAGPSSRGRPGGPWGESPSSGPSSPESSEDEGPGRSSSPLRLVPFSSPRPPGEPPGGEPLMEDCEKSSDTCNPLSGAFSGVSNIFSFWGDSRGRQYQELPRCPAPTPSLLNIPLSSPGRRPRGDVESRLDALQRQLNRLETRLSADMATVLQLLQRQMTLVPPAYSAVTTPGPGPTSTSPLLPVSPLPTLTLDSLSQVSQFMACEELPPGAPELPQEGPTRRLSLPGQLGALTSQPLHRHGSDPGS
row,SMILES,"hERG current change (%, negative = inhibition) at 10uM [%]"
1,CCCNC(=O)C1CCN(S(=O)(=O)c2ccc(Br)cc2)CC1,-1.78
2,Cl.Nc1c2c(nc3ccccc13)CCCC2,-39.7
3,CCOC(=O)C1CCCN(CCSc2ccc(C)cc2)C1.Cl (stereo not shown),-28.3
4,O=C(NCc1cccnc1)/C(=C/c1ccccc1)NC(=O)c1ccccc1,-34.5
5,Nc1nc(CN2CCN(c3ccc(F)cc3)CC2)nc(N2CCCc3ccccc32)n1,-52.9
6,O=c1cc(CSc2nnc(Nc3ccccc3)s2)nc2sccn12,-27.6
7,Cc1ccc(NC(=O)CSc2nc3ccccc3c3nc(CCc4c(C)n[nH]c4C)nn23)cc1F,-11.7
8,COc1ccc(S(=O)(=O)Nc2ccc(S(=O)(=O)NCC3CCCO3)cc2)cc1 (stereo not shown),6.4
9,CC(C)Oc1ccc(CN2CCC(n3nccc3NC(=O)CCc3ccccc3)CC2)cc1,-82.3
10,CSc1ccccc1OCc1cc(C(=O)N2CCCC(C)C2)no1 (stereo not shown),-0.622
11,CCCCc1ccc(N=N/C(C(=O)Nc2cc(OC)c(NC(C)=O)cc2OC)=C(/C)O)cc1,14.2
12,O=C(CCOc1ccccc1)Nc1ccnn1C1CCN(Cc2ccc(O)cc2)CC1,-31.3
13,O=S(=O)(Cc1ccccc1)NCC1CCCN(Cc2cccc3nonc23)C1 (stereo not shown),-12.2
14,C/C=C/c1ccc(OCCCCOc2ccc(OC)cc2)c(OC)c1,-7.09
15,CC(=O)Nc1ccccc1OCCOc1ccc(Br)cc1,-1.67
16,COc1ccccc1CN1C2CCCC1CC(NC(=O)/C=C/c1ccccc1)C2 (stereo not shown),-59.4
17,Cc1ccc(S(=O)(=O)N(c2cccc(C(F)(F)F)c2)C2C=CS(=O)(=O)C2)cc1 (stereo not shown),6.3
18,O=C(O)C(=O)O.O=[N+]([O-])c1cc2c(cc1CNCCc1ccc3c(c1)OCO3)OCO2,-61.5
19,COc1ccc(CCNC(=O)NCCc2c[nH]c3ccccc23)cc1OC,-3.31
20,COc1ccccc1C(=O)Nc1ccccc1N1CCN(C(=O)c2ccc(Cl)cc2)CC1,-82.1
21,COc1ccc(C(=O)NNC(=O)C(=O)N2CCCCC2)cc1OC,59.5
22,COc1ccc(NC(=O)CN(C)C(=O)c2ccc(N3CCCC3)c([N+](=O)[O-])c2)cc1,-54

row,SMILES,"hERG current change (%, negative = inhibition) at 10uM [%]"
1,Cc1c(-c2ccccc2)nc2ccccc2c1C(=O)Oc1ccc([N+](=O)[O-])cc1,-21.6
2,O=C(NCc1cccs1)[C@@H]1CSC2c3ccccc3C(=O)N21 (stereo partly shown),8.92
3,CCOC(=O)[C@H]1[C@H]2COc3ccc(Cl)cc3[C@@H]2N2C(=O)c3cc(C)ccc3NC(=O)[C@@]12C,5.63
4,Cc1nnc2sc(-c3ccc(-c4ccc(Cl)c(C(F)(F)F)c4)o3)nn12,3.66
5,COC(=O)CN1C(=O)COc2ccc(S(=O)(=O)N3CCCCCC3)cc21,-7.44
6,Cc1cc(C)cc(-n2nnc(C(=O)NCc3ccco3)c2N)c1,-29.8
7,O=C(CN1CCN(CC(=O)c2ccc(F)cc2)CC1)Nc1ccccc1Cl,-68.9
8,CN(C)c1cccc(C(=O)NCc2ccc(Cl)cc2)c1,-8.25
9,CC(CC(=O)Nc1ccccc1)n1ccnc1 (stereo not shown),-5.07
10,COc1ccccc1NC(=O)Cc1coc2cc(C)ccc12,-13.1
11,O=C(COc1ccc2c3c(c(=O)oc2c1)CCCC3)NC(Cc1ccc(Cl)cc1)C(=O)O (stereo not shown),5.92
12,CN(c1ccccc1C(=O)Nc1cccc([N+](=O)[O-])c1)S(C)(=O)=O,-20
13,Cc1cc(OCC(=O)Nc2ccc(CN3CCOCC3)cc2)ccc1Cl,-51.8
14,O=C(O)[C@H]1CCCN1S(=O)(=O)c1cccc2cccnc12,0.132
15,O=C(CN1CCCC1)NCC(=O)Nc1ccc(F)cc1,8.87
16,COc1ccc(-c2nnnn2C)cc1S(=O)(=O)Nc1ccc(C)cc1C,-7.53
17,CCCOC(=O)c1ccc(NC(=O)c2cc(OC)c(OC)c(OC)c2Br)cc1,8.82
18,CC(C)(C)NC(=O)CSc1nc(O)cc(=O)n1-c1ccccc1F,6.39
19,CO/N=C/CC(=O)Nc1ccc(F)cc1F,13.3
20,COc1cccc(CNS(=O)(=O)c2c(C)nc3sccn3c2=O)c1,-13.6
21,Cc1nn(-c2ccccc2)c2c1C1(C(=O)Nc3ccccc31)N1C(=N2)Sc2ccccc21 (stereo not shown),0.952
22,O=C(CSc1cn(CC(=O)N2CCOCC2)c2ccccc12)N1CCOCC1,12.8

row,SMILES,"hERG current change (%, negative = inhibition) at 10uM [%]"
1,CCOc1ccc(OCc2cccc(C(=O)Nc3ccc(CN4CCCCC4)cc3)c2)cc1,-63.2
2,Cc1ccc2oc(/N=C(\N)NC(=O)C(C)(C)C)nc2c1,4.85
3,CCn1ncc(CN2CCC(Oc3cc(C(=O)NC4CC4)ccc3OC)CC2)c1C,-21.5
4,Cc1ccc(C(C)(C)C)c(OCCN2CCCC2)c1,-19.5
5,O=C(NCc1ccccc1)c1ccc(Cl)c(NC2=NC3CS(=O)(=O)CC3S2)c1 (stereo not shown),-0.123
6,CCOC(=O)c1[nH]c(C)c(/C(O)=C2\C(=O)C(=O)N(CCCN(C)C)C2c2cccnc2)c1C (stereo not shown),4.27
7,O=[N+]([O-])c1ccc(Oc2cccc3cccnc23)c(Cl)c1,-15.4
8,Cc1onc(-c2ccccc2Cl)c1C(=O)Nc1nnc(-c2ccc(Cl)cc2Cl)s1,17
9,Clc1ccc(-c2c[n+](Cc3ccc(Br)cc3)c3n2CCCCC3)cc1.[Br-],-66.4
10,Cc1cccc(-n2nnc(C(=O)NCc3ccccn3)c2N)c1,0.598
11,COc1ccc2c(-c3ccccc3)cc(N3CCOCC3)nc2c1.O=C(O)C(=O)O,3.22
12,CC(=O)N1c2ccc(S(=O)(=O)N3CCCC3C(=O)NCc3ccc(Cl)cc3)cc2CC1C (stereo not shown),-62.9
13,CC1=C(C(=O)OCc2ccccc2)C(c2ccccc2[N+](=O)[O-])NC(=O)N1C (stereo not shown),1.71
14,COC(=O)CSc1nc2cc(C)cc(C)c2cc1C#N,14.5
15,COc1ccc(NC(=O)N[C@@H](CCSC)C(=O)O)cc1OC,-0.994
16,Cc1ccc(-c2noc(CN3CCN(C(c4ccccc4)c4ccccc4)CC3)n2)cc1,7.84
17,O=C(CN1CCN(C(=O)N2CCCCC2)CC1)Nc1ccc(F)cc1,-74.9
18,Oc1ccc(/C=N/N2CCN(Cc3ccccc3)CC2)cc1,7.33
19,O=C(OC(C(=O)NCC1CCCO1)c1ccccn1)c1cccs1 (stereo not shown),1.83
20,O=c1c(/C=N/O)c(Nc2ccccc2)nc2ccccn12,-13.5
21,COc1ccc(S(=O)(=O)N2N=C(c3cccc(NS(C)(=O)=O)c3)CC2c2ccco2)cc1 (stereo not shown),-3.61
22,COc1ccc(NC(=O)c2sc3ncn(CC(=O)N4CCN(c5ccccn5)CC4)c(=O)c3c2C)c(OC)c1,19.5

row,SMILES,"hERG current change (%, negative = inhibition) at 10uM [%]"
1,Cc1cc(N2CCCC2)nc2ccccc12,-41.2
2,CCCCN(CCO)CCCC,14
3,CCCOc1ccc(C(=O)NNC(=O)c2cccc(S(=O)(=O)N3CCN(C(C)=O)CC3)c2)cc1OC,-13.8
4,O=C(Cn1cccc1C(=O)c1ccccc1)NCCCN1CCOCC1,13.4
5,CN1CCN(S(=O)(=O)c2cccc(C(=O)O)c2)CC1,10.8
6,Cc1cc(N2CCOCC2)nc2ccc(Cl)cc12,9.25
7,C(=N\Nc1nc(-c2ccccn2)nc2ccccc12)/c1ccccc1,12.3
8,O=C(Oc1cccc(-c2cnc3ccccc3n2)c1)c1ccco1,-5.02
9,Cc1oc(-c2ccccc2Cl)nc1CN1CCCN(C(=O)c2ccco2)CC1,-65.4
10,COc1ccc(N2CCN(c3ncnc4scc(-c5ccc(C)cc5)c34)CC2)cc1,13
11,O=C(O)CCSc1nc2ccccc2n1Cc1ccccc1,24.1
12,COCCN=c1scc(C)n1/N=C/C1CC2C=CC1C2 (stereo not shown),-55
13,Cn1c(=O)c2c(nc(Br)n2CC(=O)c2cccs2)n(C)c1=O,-6.03
14,CCCC(=O)NC1CCCc2c1cnn2-c1ccc(C)c(C)c1 (stereo not shown),-72
15,CN(Cc1ccccc1)CC(O)COc1ccc(CNCCc2ccncc2)cc1 (stereo not shown),-17.5
16,Cc1ccc(C(=O)N/C(=C\c2ccc(Cl)cc2)C(=O)NCCCN2CCOCC2)cc1,-72.5
17,CC(C)(C)NC(=O)C(c1ccco1)N(C(=O)Cn1nnc(-c2ccc(F)cc2)n1)c1ccccc1 (stereo not shown),-17.5
18,CC(C)c1ccc(NC2CCCN(C(=O)c3cccnc3)C2)cc1 (stereo not shown),0.148
19,CC(=O)c1cccc(NC(=O)CCNC(=O)c2ccccc2Cl)c1,11.4
